# In the supplement of paper PMC6555819:
# Test system: VDR:RXRa (NR concentration 270 nM, RXRa partner concentration 90 nM)
# Assay: PBM binding z-score (relative to random genomic background probes); higher = stronger binding; sequences stand for … in GC…GCGATTGACAGCGTAGAATGAAGG
# Description: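 Protein-binding microarray (Agilent 4x180K custom design, double-stranded 60-nt probes: 5' GC cap, 34-nt variable region, 24-nt constant primer region; full probe sequence given). Purified or IVT nuclear receptor:RXRα heterodimers (3:1 NR:RXRα, mostly 270:90 nM) or homodimers were incubated for 1 h in PBS with 2% milk and no ligand, then detected with Alexa488 antibodies. Fluorescence from o1-orientation probes (~5 replicates averaged) was converted to z-scores against 500 random hg19 background probes. Variable regions are seed direct-repeat (DR0–DR5) sites, all their single-nucleotide variants and half-site ablations.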
row,Sequence,PBM binding z-score
1,GTACCAAGCTGAATAGGTCGTTGATGAGTAGGCG,-0.239
2,CCTATTAGTTGACCCTAAGGGCAACCGAAGCTCG,3.74
3,TCTTGTAGATCTAGCAGGTTAAGAAAGCCTGAGT,0.391
4,TAGCCTAGGTCAGATCGGGCCCGTATACGCTATA,0.22
5,CCGACTGGGGAAAAGGTTACCATACTCAGTACGA,0.397
6,TCTTGTAGATCAATAGAGGATAAGAAAGTGCGCT,0.432
7,CCTGCTAGGTCATGGTCAGCTACTCTACAGTATG,1.46
8,TCGAGTAGGTTAGGGTCATTCAGAATGGCGTCGA,4.32
9,CCTAGTAGGTCAAGGTCACACACGCTATAGGTAC,5.04
10,CCAATTAGTTGACCATAAGGGCAACCGAAGCTCG,0.678
11,AGAACGAGGGCACCCTGAGTTGATAGCAGAGTAG,1.47
12,CAAACTAGCTCACGAAAGGTCAAAGTCGAATGAC,4.32
13,CCTTACTGGTCAAGGTTATAGCACGGGTGGTACG,0.737
14,CATACTGGGCCAAGGTCATTGATCAGTCAAAGCA,3.48
15,CGAACGAGGGCATGAGTTGTTAGCAAATGCCGAT,0.896
16,GCGACTGGGGCATCAGCATGTTACCATAACTTAA,-0.304
17,CGTCCAAGGTCAATGCTAGGTCAGTGTAAGCATT,4.85
18,GGAACGAGGGCAAATTTGATAGCATCTGTCGACG,0.619
19,TCATATATGTAAAAGGTGAAAGTCGGTGTGGTAA,1.24
20,CGTCCATGGTCAAGGTCAGTGAAAGAGACTCGAA,1.51

row,Sequence,PBM binding z-score
1,CGCCAAAGTTCAAGGTAACGTAACAGAAAGCAGC,3.76
2,CCGAATGGGGCAAAGGTTACCATACTCAGTACGA,1.77
3,CCGACTGTGGCATAAGGTTACCATAAGCCAGCCC,0.153
4,ATCTCTAGGTAACAAGTTGAGTGAAAGAGAGGAC,0.415
5,CCGAGTAGGTTATAGGGCATTCAGGCAACGGTGA,0.402
6,GGAACGAGGGCAAAGTTGTTAGCATCTGTCGACG,1.09
7,ACTAGCAGGCCAAGGGTCCCTCAAGATTAGTCCG,-0.454
8,CGACCAAGGTGAACAAGGTCGTTGATTACTATTC,6.02
9,CTCGAAATGTCGGTTGAGGTGAGTATACGGATAA,-0.148
10,AGAATGAGGTTAAAATCAGGGAAACAGAATACAT,1.33
11,TCGAGTAGGTTACGAATGGGGCATTCAGCTTTCT,-0.137
12,TCTTGTAGATCAGCAGGTTAATAAAGCTGGCCAA,0.526
13,ATCGAAAGGTCGAGGTGTGTATAGAGAAAGGGAA,2.32
14,CCAACTAGGTCAAGGACAGTGAATCTCCGCACGC,1.16
15,ACATGTAGGTTAGCTGGGGTCATTCAGACTAGGC,6.43
16,ACAGGCAGGTGATGAAGGTAACTCAGGCTATCAT,-0.0607
17,AGTCAAAGTTCCGGACGAGGTAACGTAAAGCACG,-0.357
18,ACTAGCAGGCCAAGTTTGGGGCACTCAAACAAAG,-0.558
19,TCTTGAAGATCAGCAGGTTAAGAAAGCTGGCCAA,0.374
20,AGAACGAGGGCACGCTGAGTTGATAGAAGAGTAG,2.26
